The values below come from PubChem BioAssay (EPA / NIEHS).

Read-out in experiment [1]: Interleukin-1 alpha (IL1a), IL1A (gene 3552)
Description: BSK_KF3CT_IL1a: BioMAP Diversity Plus: KF3CT Assay for Interleukin-1 alpha (IL1a) Biomarker Activity (AID 2283070). The note with it: primary human keratinocytes with fibroblasts; actives raise or lower the signal. The method, boiled down: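 Human keratinocyte plus foreskin fibroblast primary co-culture, sampled 24 h after chemical dosing. IL-1a measured by ELISA; responses fitted bidirectionally against DMSO baseline (negative control), so gain or loss of signal both count.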

Read-out in experiment [2]: TIMP metallopeptidase inhibitor 2 (TIMP2), TIMP2 (gene 7077)
In words: BSK_KF3CT_TIMP2: BioMAP Diversity Plus: KF3CT Assay for TIMP metallopeptidase inhibitor 2 (TIMP2) Biomarker Activity (AID 2283071). The note with it: primary human keratinocytes with fibroblasts; actives raise or lower the signal. The gist of the method: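 Human primary keratinocyte/foreskin fibroblast co-culture dosed with chemical and sampled at 24 h. TIMP-2 levels quantified by ELISA; bidirectional fitting against DMSO negative control as baseline.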

Read-out in experiment [3]: C-C motif chemokine 2 (Homo sapiens) (UniProt P13500)
Description: BSK_KF3CT_MCP1: BioMAP Diversity Plus: KF3CT Assay for Monocyte Chemoattractant Protein 1 (MCP1/CCL2) Biomarker Activity (AID 2283073). The note with it: primary human keratinocytes with fibroblasts; actives raise or lower the signal. The gist of the method:
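Human keratinocyte plus foreskin fibroblast primary co-culture exposed to chemical for 24 h. MCP-1 levels measured by ELISA. Bidirectional curve fitting relative to DMSO negative control as baseline.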

Read-out in experiment [4]: Matrix Metallopeptidase 9 (MMP9), MMP9 (gene 4318)
In words: BSK_KF3CT_MMP9: BioMAP Diversity Plus: KF3CT Assay for Matrix Metallopeptidase 9 (MMP9) Biomarker Activity (AID 2283074). Conditions: primary human keratinocytes with fibroblasts; actives raise or lower the signal. The gist of the method:
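Keratinocyte plus foreskin fibroblast human primary skin co-culture was dosed with chemical and MMP-9 was quantified by ELISA 24 h later. Bidirectional curve fitting used DMSO as negative control and activity baseline.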

Read-out in experiment [5]: urokinase plasminogen activator (uPA), PLAU (gene 5328)
In words: BSK_KF3CT_uPA: BioMAP Diversity Plus: KF3CT Assay for urokinase plasminogen activator (uPA) Biomarker Activity (AID 2283075). Conditions: primary human keratinocytes with fibroblasts; actives raise or lower the signal. The method, boiled down:
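Human keratinocyte plus foreskin fibroblast primary co-culture exposed to chemical for 24 h. uPA levels were quantified by ELISA, and activity was fitted bidirectionally against a DMSO negative-control baseline.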

Read-out in experiment [6]: CD40, CD40 (gene 958)
Description: BSK_LPS_CD40: BioMAP Diversity Plus: LPS Assay for CD40 Biomarker Activity (AID 2283076). Conditions: primary human HUVEC with PBMC; actives raise or lower the signal. The method, boiled down: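 Primary human umbilical vein endothelial cells co-cultured with peripheral blood mononuclear cells, LPS-stimulated, were dosed with chemical and read 24 h later. CD40 levels were measured by ELISA and fitted bidirectionally against DMSO as negative control and baseline.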

Read-out in experiment [7]: E-selectin (Homo sapiens) (UniProt P16581)
Description: BSK_LPS_Eselectin: BioMAP Diversity Plus: LPS Assay for Eselectin Biomarker Activity (AID 2283077). Conditions: primary human HUVEC with PBMC; actives raise or lower the signal. The method, boiled down:
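Human umbilical vein endothelial cells co-cultured with peripheral blood mononuclear cells under LPS stimulation; E-selectin measured by ELISA 24 h after chemical dosing. Activity fitted bidirectionally against DMSO as negative control and baseline.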

Read-out in experiment [8]: Interleukin-8 (IL8), CXCL8 (gene 3576)
Description: BSK_LPS_IL8: BioMAP Diversity Plus: LPS Assay for Interleukin-8 (IL8) Biomarker Activity (AID 2283078). The note with it: primary human HUVEC with PBMC; actives raise or lower the signal. The method, boiled down:
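Human umbilical vein endothelial cells co-cultured with PBMC were stimulated with LPS; IL-8 levels were measured by ELISA 24 h after chemical dosing. Activity was fitted bidirectionally against DMSO as negative control and baseline.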

Experiment [9] can be described thus: BSK_LPS_SRB: Viability Assessment in the BioMAP Diversity Plus: LPS Assay (AID 2283079).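 Note: total protein by sulforhodamine B absorbance as a cytotoxicity measure; measured one day after compound addition.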 The note with it: primary human HUVEC with PBMC. The gist of the method:
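Human umbilical vein endothelial cells co-cultured with PBMC (LPS system) were dosed for 24 h. Total protein was stained with 0.1% sulforhodamine B after 10% TCA fixation, read at 560 nm, and fitted bidirectionally against DMSO baseline.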

Read-out in experiment [10]: Interleukin-1 alpha (IL1a), IL1A (gene 3552)
In words: BSK_LPS_IL1a: BioMAP Diversity Plus: LPS Assay for Interleukin-1 alpha (IL1a) Biomarker Activity (AID 2283080). The note with it: primary human HUVEC with PBMC; actives raise or lower the signal. The method, boiled down: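 Human umbilical vein endothelial cells co-cultured with peripheral blood mononuclear cells were LPS-stimulated and exposed to test chemicals for 24 h. IL-1 alpha was quantified by ELISA, with bidirectional curve fitting against DMSO as the negative control and baseline.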

Read-out in experiment [11]: Monocyte Chemoattractant Protein-1 (MCP1), CCL2 (gene 6347)
In words: BSK_LPS_MCP1: BioMAP Diversity Plus: LPS Assay for Monocyte Chemoattractant Protein-1 (MCP1) Biomarker Activity (AID 2283081).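 For AC50: secreted MCP-1 protein quantified by ELISA in culture supernatant.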 Conditions: primary human HUVEC with PBMC; actives raise or lower the signal. The gist of the method: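 HUVEC plus PBMC co-culture (human primary cells, LPS system) exposed to test chemical for 24 h; MCP-1 measured by ELISA. Bidirectional curve fitting against DMSO baseline; parallel SRB total-protein staining flags overt cytotoxicity.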

Experiment [12] can be described thus: BSK_LPS_PGE2: BioMAP Diversity Plus: LPS Assay for Prostaglandin E2 (PGE2) Biomarker Activity (AID 2283082). The note with it: primary human HUVEC with PBMC; actives raise or lower the signal. The gist of the method:
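HUVEC plus PBMC co-culture stimulated with LPS; secreted PGE2 quantified by ELISA 24 h after chemical dosing. Activity fitted bidirectionally against DMSO as negative control and baseline; parallel SRB total-protein staining served as cytotoxicity check.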

Read-out in experiment [13]: Macrophage colony-stimulating factor (MCSF), CSF1 (gene 1435)
In words: BSK_LPS_MCSF: BioMAP Diversity Plus: LPS Assay for Macrophage colony-stimulating factor (MCSF) Biomarker Activity (AID 2283083). Conditions: primary human HUVEC with PBMC; actives raise or lower the signal. The method, boiled down: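 Human umbilical vein endothelial cells co-cultured with peripheral blood mononuclear cells were exposed to compound for 24 h. M-CSF levels were measured by ELISA, and bidirectional curve fitting used DMSO as the negative control and baseline.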

Read-out in experiment [14]: Tissue Factor, F3 (gene 2152)
Description: BSK_LPS_TissueFactor: BioMAP Diversity Plus: LPS Assay for Tissue Factor Biomarker Activity (AID 2283084). The note with it: primary human HUVEC with PBMC; actives raise or lower the signal. The gist of the method:
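Human umbilical vein endothelial cells co-cultured with peripheral blood mononuclear cells were dosed and stimulated with LPS. Cell-surface CD142 was quantified by ELISA at 24 h. Activity was fitted bidirectionally against DMSO baseline.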

Read-out in experiment [15]: Tumor necrosis factor (Homo sapiens) (UniProt P01375)
Description: BSK_LPS_TNFa: BioMAP Diversity Plus: LPS Assay for Tumour Necrosis Factor alpha (TNFa) Biomarker Activity (AID 2283085). The note with it: primary human HUVEC with PBMC; actives raise or lower the signal. The method, boiled down: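 Human umbilical vein endothelial cells co-cultured with PBMC were exposed to test chemical and TNFa measured by ELISA 24 h after dosing. Bidirectional curve fitting was done relative to DMSO as negative control and baseline.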

Read-out in experiment [16]: Vascular cell adhesion molecule 1 (VCAM1), VCAM1 (gene 7412)
In words: BSK_LPS_VCAM1: BioMAP Diversity Plus: LPS Assay for Vascular cell adhesion molecule 1 (VCAM1) Biomarker Activity (AID 2283086). Conditions: primary human HUVEC with PBMC; actives raise or lower the signal. The gist of the method: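 Human umbilical vein endothelial cells co-cultured with peripheral blood mononuclear cells under LPS stimulation were exposed to test chemical for 24 h. VCAM-1 levels were then measured by ELISA, with bidirectional curve fitting relative to DMSO as negative control and baseline.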

Read-out in experiment [17]: CD38, CD38 (gene 952)
Description: BSK_SAg_CD38: BioMAP Diversity Plus: SAg Assay for CD38 Biomarker Activity (AID 2283087). The note with it: primary human HUVEC with PBMC; actives raise or lower the signal. The gist of the method:
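Fluorescence ELISA of cell-surface CD38 served as the read-out, with either increase or decrease fitted against DMSO controls. Cells were a human umbilical vein endothelium plus PBMC co-culture under SEB/TSST-1 stimulation, measured 24 h after dosing.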

Read-out in experiment [18]: CD40, CD40 (gene 958)
Description: BSK_SAg_CD40: BioMAP Diversity Plus: SAg Assay for CD40 Biomarker Activity (AID 2283088). Conditions: primary human HUVEC with PBMC; actives raise or lower the signal. The gist of the method: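 Human umbilical vein endothelial cells co-cultured with PBMC; CD40 levels measured by ELISA with fluorescence read-out 24 h after chemical dosing. Gain or loss of signal fitted bidirectionally against DMSO baseline.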

Read-out in experiment [19]: CD69, CD69 (gene 969)
Description: BSK_SAg_CD69: BioMAP Diversity Plus: SAg Assay for CD69 Biomarker Activity (AID 2283089). The note with it: primary human HUVEC with PBMC; actives raise or lower the signal. The gist of the method:
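Values derive from bidirectional fitting relative to DMSO vehicle. Cells: umbilical vein endothelium plus peripheral blood mononuclear cells, treated 24 h before fluorescent ELISA for CD69.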

More than one record can exist for a structure, and the calls need not agree. Active and inactive are the calls of the source. Rule for the calls: active = hit-call score of the fitted dose curve at least 0.9, where 1 is the maximum; inactive = score below 0.9.

Sequence of Tumor necrosis factor (Homo sapiens) (P01375 whole entry, looked up): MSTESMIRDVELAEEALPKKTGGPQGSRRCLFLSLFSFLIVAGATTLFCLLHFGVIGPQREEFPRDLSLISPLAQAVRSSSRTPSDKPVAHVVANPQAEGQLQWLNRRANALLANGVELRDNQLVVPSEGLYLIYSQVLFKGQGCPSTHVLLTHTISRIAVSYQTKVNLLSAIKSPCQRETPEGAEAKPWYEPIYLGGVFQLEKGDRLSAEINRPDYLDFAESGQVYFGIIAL
Sequence of E-selectin (Homo sapiens) (P16581 whole entry, looked up): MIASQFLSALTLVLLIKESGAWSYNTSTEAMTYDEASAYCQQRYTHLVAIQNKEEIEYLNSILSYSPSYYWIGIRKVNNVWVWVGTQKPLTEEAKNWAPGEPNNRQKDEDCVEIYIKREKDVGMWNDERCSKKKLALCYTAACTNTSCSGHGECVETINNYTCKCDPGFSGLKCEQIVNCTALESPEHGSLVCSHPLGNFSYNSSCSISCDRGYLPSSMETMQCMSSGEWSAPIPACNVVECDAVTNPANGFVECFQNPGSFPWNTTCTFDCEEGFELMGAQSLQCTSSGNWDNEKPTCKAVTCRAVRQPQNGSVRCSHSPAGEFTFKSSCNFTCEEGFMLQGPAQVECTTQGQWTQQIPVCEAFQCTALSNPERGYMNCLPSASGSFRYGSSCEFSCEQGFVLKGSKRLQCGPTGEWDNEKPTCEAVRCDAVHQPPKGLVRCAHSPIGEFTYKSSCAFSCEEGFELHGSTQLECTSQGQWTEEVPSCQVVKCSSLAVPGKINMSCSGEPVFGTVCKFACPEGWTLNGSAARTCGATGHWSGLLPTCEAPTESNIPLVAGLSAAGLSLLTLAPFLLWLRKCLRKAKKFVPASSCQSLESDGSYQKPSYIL

For `NCC(F)(F)C(F)(F)C(F)(F)C(F)(F)C(F)(F)C(F)(F)F`, the outcome in experiment [1], in experiment [2], in [3], in experiment [4], in experiment [5] and in experiment [6] was inactive. The result in experiment [7], in [8], in [9], in [10], in experiment [11] and in experiment [12] was inactive. The result in [13], in experiment [14], in experiment [15], in [16], in [17] and in experiment [18] was inactive. Moreover, the result in [19] was inactive. Moreover, the AC50 in experiment [11] is 19.9 µM (active).
Take `O=S(=O)(O)CCC(F)(F)C(F)(F)C(F)(F)C(F)(F)F`: the outcome in [1], in experiment [2], in experiment [3], in experiment [4], in experiment [6] and in experiment [7] was inactive. Also, the result in experiment [8], in [9], in experiment [10], in experiment [11], in [12] and in [13] was inactive. For the same compound, the result in experiment [14], in [15], in [16], in experiment [17], in [18] and in [19] was inactive.
For the compound `NC(=O)C(F)(F)C(F)(F)C(F)(F)C(F)F`, the outcome in experiment [1], in experiment [2], in [3], in experiment [4], in [6] and in [7] was inactive. For the same compound, the outcome in experiment [8], in experiment [9], in experiment [10], in experiment [11], in experiment [12] and in [13] was inactive. Besides, the result in [14], in [15], in experiment [16], in experiment [17], in experiment [18] and in experiment [19] was inactive. The AC50 in experiment [8] is 22.7 µM (active).
In the case of `OCC(F)(F)C(F)(F)C(F)(F)CO`, the outcome in experiment [1], in experiment [2], in [3], in experiment [4], in experiment [6] and in [7] was inactive. Further, the result in experiment [8], in experiment [9], in experiment [10], in experiment [11], in [12] and in experiment [13] was inactive. Besides, the result in experiment [14], in experiment [15], in experiment [16], in experiment [17], in experiment [18] and in experiment [19] was inactive.
For `NC(O)(C(F)(F)F)C(F)(F)F`, the outcome in experiment [1], in experiment [2], in [3], in [4], in experiment [6] and in experiment [7] was inactive. Moreover, the outcome in experiment [8], in experiment [9], in experiment [10], in experiment [11], in [12] and in experiment [13] was inactive. For the same compound, the outcome in experiment [14], in experiment [15], in experiment [16], in [17], in experiment [18] and in experiment [19] was inactive. In addition, the AC50 in [8] was 5.33 µM (active).

For orientation: AC50 means the midpoint of the concentration-response curve, whichever way the signal moves.
